Laboratory results published in the supplement of paper PMC4022240.
± gives the standard deviation.

How the values were obtained:
Assay in all cases: peptide microarray binding signal (635 nm), min-max normalized on array (fraction of array maximum); higher = stronger binding
[1] = biological target: T1, HaloTag-ATRX ADD domain (163-292)
T1 chain: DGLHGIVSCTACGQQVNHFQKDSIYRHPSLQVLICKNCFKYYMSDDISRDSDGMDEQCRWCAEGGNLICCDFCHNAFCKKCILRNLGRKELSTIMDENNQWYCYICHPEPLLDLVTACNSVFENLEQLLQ
Outline: (§1)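 Triplicate spots of histone 13-mer peptide–cellulose conjugates with a Cy3 tracer were printed on nitrocellulose and probed for 1 h at 4°C with biotin-labelled HaloTag reader fusions (10 nM to 1 μM) plus streptavidin-Alexa Fluor 647 or rabbit histone antibodies (1:10,000 to 1:2,000) plus anti-rabbit Alexa 647. An Axon GenePix 4000B read the 635 nm channel. Binding signal is the spot-triplicate mean intensity after min-max scaling within each library.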

[2] = biological target: HaloTag-ING2 PHD (mouse Ing2 200-280)
Outline: as §1

[3] = biological target: anti-H3K4me3 antibody ab8580
Outline: as §1

[4] = biological target: anti-H3K9me3 antibody ab8898
Outline: as §1

[5] = peptide region: H3 1-13, peptide modifications: H3T6ph H3K9ac, binder concentration: 1:2,000 dilution
[6] = peptide region: H3 1-13, peptide modifications: H3T6ph H3K9ac, binder concentration: 1:10,000 dilution
[7] = peptide region: H3 1-13, peptide modifications: H3T3ph H3K4me2, binder concentration: 1:2,000 dilution
[8] = peptide region: H3 1-13, peptide modifications: H3T3ph H3K4me2, binder concentration: 1:10,000 dilution
[9] = peptide region: H3 1-13, peptide modifications: H3T6ph, binder concentration: 1:2,000 dilution
[10] = peptide region: H3 1-13, peptide modifications: H3T6ph, binder concentration: 1:10,000 dilution
[11] = peptide region: H3 1-13, peptide modifications: H3T3ph H3K9me2, binder concentration: 1:2,000 dilution
[12] = peptide region: H3 1-13, peptide modifications: H3T3ph H3K9me2, binder concentration: 1:10,000 dilution
[13] = peptide region: H3 1-13, peptide modifications: H3T6ph H3R8me1, binder concentration: 1:2,000 dilution
[14] = peptide region: H3 1-13, peptide modifications: H3T6ph H3R8me1, binder concentration: 1:10,000 dilution
[15] = peptide region: H3 5-17, peptide modifications: H3K9ac H3K14me2, binder concentration: 1:2,000 dilution
[16] = peptide region: H3 5-17, peptide modifications: H3K9ac H3K14me2, binder concentration: 1:10,000 dilution
[17] = peptide region: H3 5-17, peptide modifications: H3K9ac H3K14ac, binder concentration: 1:2,000 dilution
[18] = peptide region: H3 5-17, peptide modifications: H3K9ac H3K14ac, binder concentration: 1:10,000 dilution
[19] = peptide region: H3 1-13, peptide modifications: H3T3ph H3K9ac, binder concentration: 1:2,000 dilution
[20] = peptide region: H3 1-13, peptide modifications: H3T3ph H3K9ac, binder concentration: 1:10,000 dilution
[21] = peptide region: H3 1-13, peptide modifications: H3T6ph H3K9me1, binder concentration: 1:2,000 dilution
[22] = peptide region: H3 1-13, peptide modifications: H3T6ph H3K9me1, binder concentration: 1:10,000 dilution
[23] = peptide region: H3 1-13, peptide modifications: H3T6ph H3K9me2, binder concentration: 1:2,000 dilution
[24] = peptide region: H3 1-13, peptide modifications: H3T6ph H3K9me2, binder concentration: 1:10,000 dilution

ARTKQTARKSTGG [H3 1-13 A R T K Q Tph A R Kac S T G G]
peptide microarray binding signal ([1]; peptide region: H3 1-13, peptide modifications: H3T6ph H3K9ac, binder concentration: 50 nM): 0.00724 ± 0.00023 | peptide microarray binding signal ([1]; peptide region: H3 1-13, peptide modifications: H3T6ph H3K9ac, binder concentration: 500 nM): 0.0156 ± 0.0012 | peptide microarray binding signal ([2]; peptide region: H3 1-13, peptide modifications: H3T6ph H3K9ac, binder concentration: 10 nM): 0.0307 ± 0.002 | peptide microarray binding signal ([2]; peptide region: H3 1-13, peptide modifications: H3T6ph H3K9ac, binder concentration: 100 nM): 0.0441 ± 0.0085 | peptide microarray binding signal [3, 5]: 0.00995 ± 0.00061 | peptide microarray binding signal [3, 6]: 0.00622 ± 0.00014 | peptide microarray binding signal [4, 5]: 0.00527 ± 0.00089 | peptide microarray binding signal [4, 6]: 0.00294 ± 0.00011

ARTKQTARKSTGG [H3 1-13 A R Tph Kme2 Q T A R K S T G G]
peptide microarray binding signal ([1]; peptide region: H3 1-13, peptide modifications: H3T3ph H3K4me2, binder concentration: 50 nM): 0.00555 ± 0.0001 | peptide microarray binding signal ([1]; peptide region: H3 1-13, peptide modifications: H3T3ph H3K4me2, binder concentration: 500 nM): 0.00891 ± 0.00073 | peptide microarray binding signal ([2]; peptide region: H3 1-13, peptide modifications: H3T3ph H3K4me2, binder concentration: 10 nM): 0.0132 ± 0.0013 | peptide microarray binding signal ([2]; peptide region: H3 1-13, peptide modifications: H3T3ph H3K4me2, binder concentration: 100 nM): 0.0916 ± 0.0043 | peptide microarray binding signal [3, 7]: 0.0195 ± 0.0045 | peptide microarray binding signal [3, 8]: 0.024 ± 0.0033 | peptide microarray binding signal [4, 7]: 0.0022 ± 0.00054 | peptide microarray binding signal [4, 8]: 0.00185 ± 8e-05

ARTKQTARKSTGG [H3 1-13 A R T K Q Tph A R K S T G G]
peptide microarray binding signal ([1]; peptide region: H3 1-13, peptide modifications: H3T6ph, binder concentration: 50 nM): 0.004044 ± 1.6e-05 | peptide microarray binding signal ([1]; peptide region: H3 1-13, peptide modifications: H3T6ph, binder concentration: 500 nM): 0.009 ± 0.00047 | peptide microarray binding signal ([2]; peptide region: H3 1-13, peptide modifications: H3T6ph, binder concentration: 10 nM): 0.0046 ± 0.00047 | peptide microarray binding signal ([2]; peptide region: H3 1-13, peptide modifications: H3T6ph, binder concentration: 100 nM): 0.0195 ± 0.002 | peptide microarray binding signal [3, 9]: 0.000793 ± 7.5e-05 | peptide microarray binding signal [3, 10]: 0.000285 ± 3.1e-06 | peptide microarray binding signal [4, 9]: 0.000755 ± 2.9e-05 | peptide microarray binding signal [4, 10]: 0.000288

ARTKQTARKSTGG [H3 1-13 A R Tph K Q T A R Kme2 S T G G]
peptide microarray binding signal ([1]; peptide region: H3 1-13, peptide modifications: H3T3ph H3K9me2, binder concentration: 50 nM): 0.0107 ± 0.00063 | peptide microarray binding signal ([1]; peptide region: H3 1-13, peptide modifications: H3T3ph H3K9me2, binder concentration: 500 nM): 0.0409 ± 0.02 | peptide microarray binding signal ([2]; peptide region: H3 1-13, peptide modifications: H3T3ph H3K9me2, binder concentration: 10 nM): 0.0306 ± 0.0047 | peptide microarray binding signal ([2]; peptide region: H3 1-13, peptide modifications: H3T3ph H3K9me2, binder concentration: 100 nM): 0.0365 ± 0.018 | peptide microarray binding signal [3, 11]: 0.0117 ± 0.0018 | peptide microarray binding signal [3, 12]: 0.0191 ± 0.0097 | peptide microarray binding signal [4, 11]: 0.0295 ± 0.0016 | peptide microarray binding signal [4, 12]: 0.013 ± 0.0018

ARTKQTARKSTGG [H3 1-13 A R T K Q Tph A Rme K S T G G]
peptide microarray binding signal ([1]; peptide region: H3 1-13, peptide modifications: H3T6ph H3R8me1, binder concentration: 50 nM): 0.00476 ± 9.2e-05 | peptide microarray binding signal ([1]; peptide region: H3 1-13, peptide modifications: H3T6ph H3R8me1, binder concentration: 500 nM): 0.022 ± 0.0012 | peptide microarray binding signal ([2]; peptide region: H3 1-13, peptide modifications: H3T6ph H3R8me1, binder concentration: 10 nM): 0.00507 ± 0.0011 | peptide microarray binding signal ([2]; peptide region: H3 1-13, peptide modifications: H3T6ph H3R8me1, binder concentration: 100 nM): 0.0331 ± 0.012 | peptide microarray binding signal [3, 13]: 0.00111 ± 7.2e-05 | peptide microarray binding signal [3, 14]: 0.00148 ± 0.0001 | peptide microarray binding signal [4, 13]: 0.00234 ± 0.00042 | peptide microarray binding signal [4, 14]: 0.00213 ± 7.1e-05

QTARKSTGGKAPR [H3 5-17 Q T A R Kac S T G G Kme2 A P R]
peptide microarray binding signal ([1]; peptide region: H3 5-17, peptide modifications: H3K9ac H3K14me2, binder concentration: 50 nM): 0.00746 ± 0.00033 | peptide microarray binding signal ([1]; peptide region: H3 5-17, peptide modifications: H3K9ac H3K14me2, binder concentration: 500 nM): 0.0201 ± 0.0018 | peptide microarray binding signal ([2]; peptide region: H3 5-17, peptide modifications: H3K9ac H3K14me2, binder concentration: 10 nM): 0.0147 ± 0.0015 | peptide microarray binding signal ([2]; peptide region: H3 5-17, peptide modifications: H3K9ac H3K14me2, binder concentration: 100 nM): 0.0485 ± 0.015 | peptide microarray binding signal [3, 15]: 0.0108 ± 0.00077 | peptide microarray binding signal [3, 16]: 0.00468 ± 0.00039 | peptide microarray binding signal [4, 15]: 0.0189 ± 0.00074 | peptide microarray binding signal [4, 16]: 0.406 ± 0.064

QTARKSTGGKAPR [H3 5-17 Q T A R Kac S T G G Kac A P R]
peptide microarray binding signal ([1]; peptide region: H3 5-17, peptide modifications: H3K9ac H3K14ac, binder concentration: 50 nM): 0.0318 ± 0.0049 | peptide microarray binding signal ([1]; peptide region: H3 5-17, peptide modifications: H3K9ac H3K14ac, binder concentration: 500 nM): 0.0984 ± 0.027 | peptide microarray binding signal ([2]; peptide region: H3 5-17, peptide modifications: H3K9ac H3K14ac, binder concentration: 10 nM): 0.0862 ± 0.034 | peptide microarray binding signal ([2]; peptide region: H3 5-17, peptide modifications: H3K9ac H3K14ac, binder concentration: 100 nM): 0.048 ± 0.023 | peptide microarray binding signal [3, 17]: 0.0141 ± 0.0045 | peptide microarray binding signal [3, 18]: 0.0234 ± 0.0064 | peptide microarray binding signal [4, 17]: 0.03 ± 0.0085 | peptide microarray binding signal [4, 18]: 0.0332 ± 0.014

ARTKQTARKSTGG [H3 1-13 A R Tph K Q T A R Kac S T G G]
peptide microarray binding signal ([1]; peptide region: H3 1-13, peptide modifications: H3T3ph H3K9ac, binder concentration: 50 nM): 0.00881 ± 0.00025 | peptide microarray binding signal ([1]; peptide region: H3 1-13, peptide modifications: H3T3ph H3K9ac, binder concentration: 500 nM): 0.0147 ± 0.00088 | peptide microarray binding signal ([2]; peptide region: H3 1-13, peptide modifications: H3T3ph H3K9ac, binder concentration: 10 nM): 0.0255 ± 0.0014 | peptide microarray binding signal ([2]; peptide region: H3 1-13, peptide modifications: H3T3ph H3K9ac, binder concentration: 100 nM): 0.04 ± 0.0064 | peptide microarray binding signal [3, 19]: 0.0124 ± 0.0018 | peptide microarray binding signal [3, 20]: 0.00867 ± 0.00052 | peptide microarray binding signal [4, 19]: 0.00523 ± 0.00022 | peptide microarray binding signal [4, 20]: 0.00363 ± 0.00025

ARTKQTARKSTGG [H3 1-13 A R T K Q Tph A R Kme S T G G]
peptide microarray binding signal ([1]; peptide region: H3 1-13, peptide modifications: H3T6ph H3K9me1, binder concentration: 50 nM): 0.00721 ± 0.00059 | peptide microarray binding signal ([1]; peptide region: H3 1-13, peptide modifications: H3T6ph H3K9me1, binder concentration: 500 nM): 0.0115 ± 0.00096 | peptide microarray binding signal ([2]; peptide region: H3 1-13, peptide modifications: H3T6ph H3K9me1, binder concentration: 10 nM): 0.0206 ± 0.0028 | peptide microarray binding signal ([2]; peptide region: H3 1-13, peptide modifications: H3T6ph H3K9me1, binder concentration: 100 nM): 0.0319 ± 0.0032 | peptide microarray binding signal [3, 21]: 0.00568 ± 0.0013 | peptide microarray binding signal [3, 22]: 0.0686 ± 0.046 | peptide microarray binding signal [4, 21]: 0.00584 ± 0.00057 | peptide microarray binding signal [4, 22]: 0.00582 ± 0.00014

ARTKQTARKSTGG [H3 1-13 A R T K Q Tph A R Kme2 S T G G]
peptide microarray binding signal ([1]; peptide region: H3 1-13, peptide modifications: H3T6ph H3K9me2, binder concentration: 50 nM): 0.00674 ± 3.8e-05 | peptide microarray binding signal ([1]; peptide region: H3 1-13, peptide modifications: H3T6ph H3K9me2, binder concentration: 500 nM): 0.0151 ± 0.00044 | peptide microarray binding signal ([2]; peptide region: H3 1-13, peptide modifications: H3T6ph H3K9me2, binder concentration: 10 nM): 0.0226 ± 0.0028 | peptide microarray binding signal ([2]; peptide region: H3 1-13, peptide modifications: H3T6ph H3K9me2, binder concentration: 100 nM): 0.0292 ± 0.0053 | peptide microarray binding signal [3, 23]: 0.00732 ± 0.0017 | peptide microarray binding signal [3, 24]: 0.0124 ± 0.0021 | peptide microarray binding signal [4, 23]: 0.0419 ± 0.0095 | peptide microarray binding signal [4, 24]: 0.0174 ± 0.00085
